Experimental data reported in the supplement of paper PMC10849652.
Of roughly 7,900 targets only a part is listed; those with a hit were picked by preference. About 0.6% of all pairs of compound and target were hits. A number with no mark means an inactive call.

Columns and labels:
Assay in all cases: log2 fold change, soluble protein after heating vs DMSO (PISA); higher = thermal stabilisation; K562 cells, 10 uM, 30 min; active = over 0.2 and 3.5 SD of the protein, either way, in both replicates (recomputed)
[1] = compound: CC1=C(C=C(C=C1)NC(=O)C2=CC(=CC=C2)C(C)(C)C#N)NC3=CC4=C(C=C3)N=CN(C4=O)C
Method in brief: (§1)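 Soluble protein was defined as the supernatant after 21,000xg for 90 min. It came from K562 cells at 2×10^6 cells/mL given 10 μM compound for 30 min, heated in aliquots for 3 min across 48°C-58°C, pooled, and extracted in PBS with 0.5% NP-40 at 4°C, and was quantified by TMTpro 16plex LC-MS/MS with equalised channel sums. Thermal stability against control samples, from duplicates, is reported as log2 fold change.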

[2] = compound: CC1=C(C=C(C=C1)NC(=O)C2=CC(=CC=C2)N(C)C)NC(=O)C3=CC=C(C=C3)O
Method in brief: as §1

[3] = compound: CC1=CC=C(C=C1)SC2=C3C=C(SC3=CN=C2)C(=O)N
Method in brief: as §1

[4] = compound: CC1=NC(=CC=C1)C2=C(N=C(N2)C(C)(C)C)C3=CC4=NC=CN=C4C=C3
Method in brief: as §1

Nexturastat A = compound: CCCCN(Cc1ccc(C(=O)NO)cc1)C(=O)Nc1ccccc1 [Nexturastat A]
Method in brief: as §1

vemurafenib = compound: CCCS(=O)(=O)Nc1ccc(F)c(C(=O)c2c[nH]c3ncc(-c4ccc(Cl)cc4)cc23)c1F [vemurafenib]
Method in brief: as §1

[5] = compound: CCCS(=O)(=O)Nc1ccc(F)c(C(=O)c2c[nH]c3ncc(Cl)cc23)c1F
Method in brief: as §1

[6] = compound: CCCc1cc(C)[nH]c(=O)c1CNC(=O)c1cc(-c2ccnc(N3CCN(C)CC3)c2)cc2c1cnn2C(C)C
Method in brief: as §1

givinostat = compound: CCN(CC)Cc1ccc2cc(COC(=O)Nc3ccc(C(=O)NO)cc3)ccc2c1 [givinostat]
Method in brief: as §1

barasertib = compound: CCN(CCCOc1ccc2c(Nc3cc(CC(=O)Nc4cccc(F)c4)[nH]n3)ncnc2c1)CCOP(=O)(O)O [barasertib]
Method in brief: as §1

[7] = compound: CC[C@@H]1C(=O)N(C)c2cnc(Nc3ccc(C(=O)NC4CCN(C)CC4)cc3OC)nc2N1C1CCCC1
Method in brief: as §1

volasertib = compound: CC[C@@H]1C(=O)N(C)c2cnc(Nc3ccc(C(=O)N[C@H]4CC[C@H](N5CCN(CC6CC6)CC5)CC4)cc3OC)nc2N1C(C)C [volasertib]
Method in brief: as §1

[8] = compound: CC[C@H](C)N1C=C(C2=C(C=C(C=C21)C3=CN=C(C=C3)N4CCNCC4)C(=O)NCC5=C(C=C(NC5=O)C)C)C
Method in brief: as §1

epoxomicin = compound: CC[C@H](C)[C@@H](C(=O)N[C@@H]([C@@H](C)O)C(=O)N[C@@H](CC(C)C)C(=O)[C@]1(CO1)C)NC(=O)[C@H]([C@@H](C)CC)N(C)C(=O)C [epoxomicin]
Method in brief: as §1

[9] = compound: CCn1c(C(=O)N(C2CC2)C2CC2)cc2c3c(ncn3C)c(Nc3cc(C)n(C)n3)nc21
Method in brief: as §1

[10] = compound: CCn1cc(-c2ccnc3[nH]c(-c4cccc(CN(C)C)c4)cc23)c(-c2ccc(NC(=O)N(C)C)cc2)n1
Method in brief: as §1

[11] = compound: CN(C)CC(=O)Nc1ccc2[nH]c(=O)c3ccccc3c2c1
Method in brief: as §1

rosiglitazone = compound: CN(CCOC1=CC=C(C=C1)C[C@H]2C(=O)NC(=O)S2)C3=CC=CC=N3 (racemic) [rosiglitazone]
Method in brief: as §1

[12] = compound: CN1C2=C(C3=C1C(=O)N(N=C3)CC4=CC(=CC=C4)N)SC(=C2)S(=O)C
Method in brief: as §1

[13] = compound: CN1CCC(CNc2ccc3ncc(-c4cccc(OC(F)(F)F)c4)n3n2)CC1
Method in brief: as §1

UniProt P43362, sequence (P43362 whole entry, looked up): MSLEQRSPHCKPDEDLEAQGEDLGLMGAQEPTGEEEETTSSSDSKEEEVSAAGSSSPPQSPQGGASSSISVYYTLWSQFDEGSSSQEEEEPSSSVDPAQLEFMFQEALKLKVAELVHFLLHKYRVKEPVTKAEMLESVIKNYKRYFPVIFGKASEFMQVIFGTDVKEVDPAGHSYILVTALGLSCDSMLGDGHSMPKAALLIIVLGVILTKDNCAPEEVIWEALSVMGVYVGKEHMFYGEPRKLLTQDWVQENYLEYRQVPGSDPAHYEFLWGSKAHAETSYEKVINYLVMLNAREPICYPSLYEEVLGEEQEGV
UniProt P02545, sequence (P02545 whole entry, looked up): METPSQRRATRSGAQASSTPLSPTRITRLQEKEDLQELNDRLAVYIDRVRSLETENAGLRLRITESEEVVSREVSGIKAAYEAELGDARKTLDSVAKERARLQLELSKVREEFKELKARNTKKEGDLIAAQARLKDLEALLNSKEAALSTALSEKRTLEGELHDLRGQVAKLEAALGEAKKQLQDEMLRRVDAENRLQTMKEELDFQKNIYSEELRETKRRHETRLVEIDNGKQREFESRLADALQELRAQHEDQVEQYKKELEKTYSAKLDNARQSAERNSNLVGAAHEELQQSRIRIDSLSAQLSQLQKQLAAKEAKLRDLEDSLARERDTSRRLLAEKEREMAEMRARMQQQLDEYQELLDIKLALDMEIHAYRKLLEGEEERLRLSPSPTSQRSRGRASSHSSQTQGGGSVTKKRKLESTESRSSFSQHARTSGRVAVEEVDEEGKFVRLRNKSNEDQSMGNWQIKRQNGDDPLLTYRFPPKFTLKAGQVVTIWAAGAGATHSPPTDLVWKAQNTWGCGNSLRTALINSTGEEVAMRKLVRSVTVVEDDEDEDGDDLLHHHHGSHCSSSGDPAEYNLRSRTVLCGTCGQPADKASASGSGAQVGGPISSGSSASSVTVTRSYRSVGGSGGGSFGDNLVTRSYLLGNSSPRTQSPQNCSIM
UniProt O95372, sequence (O95372 whole entry, looked up): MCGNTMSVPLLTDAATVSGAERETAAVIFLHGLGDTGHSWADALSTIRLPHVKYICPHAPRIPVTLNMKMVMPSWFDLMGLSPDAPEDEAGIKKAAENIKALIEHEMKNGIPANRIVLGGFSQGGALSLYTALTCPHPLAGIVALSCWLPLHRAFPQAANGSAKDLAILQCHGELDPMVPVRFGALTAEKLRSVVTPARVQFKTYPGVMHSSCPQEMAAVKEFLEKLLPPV
UniProt Q96AQ8, sequence (Q96AQ8 whole entry, looked up): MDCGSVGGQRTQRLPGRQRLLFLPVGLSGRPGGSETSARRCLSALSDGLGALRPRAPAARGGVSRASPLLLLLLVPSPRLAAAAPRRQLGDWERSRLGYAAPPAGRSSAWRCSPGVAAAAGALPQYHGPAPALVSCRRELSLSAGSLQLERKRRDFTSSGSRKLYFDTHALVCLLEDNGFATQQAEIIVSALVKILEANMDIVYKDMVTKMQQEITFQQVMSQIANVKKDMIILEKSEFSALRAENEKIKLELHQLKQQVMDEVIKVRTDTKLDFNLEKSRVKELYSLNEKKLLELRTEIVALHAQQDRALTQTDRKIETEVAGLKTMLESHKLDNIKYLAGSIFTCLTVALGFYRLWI
UniProt Q8TBB5, sequence (Q8TBB5 whole entry, looked up): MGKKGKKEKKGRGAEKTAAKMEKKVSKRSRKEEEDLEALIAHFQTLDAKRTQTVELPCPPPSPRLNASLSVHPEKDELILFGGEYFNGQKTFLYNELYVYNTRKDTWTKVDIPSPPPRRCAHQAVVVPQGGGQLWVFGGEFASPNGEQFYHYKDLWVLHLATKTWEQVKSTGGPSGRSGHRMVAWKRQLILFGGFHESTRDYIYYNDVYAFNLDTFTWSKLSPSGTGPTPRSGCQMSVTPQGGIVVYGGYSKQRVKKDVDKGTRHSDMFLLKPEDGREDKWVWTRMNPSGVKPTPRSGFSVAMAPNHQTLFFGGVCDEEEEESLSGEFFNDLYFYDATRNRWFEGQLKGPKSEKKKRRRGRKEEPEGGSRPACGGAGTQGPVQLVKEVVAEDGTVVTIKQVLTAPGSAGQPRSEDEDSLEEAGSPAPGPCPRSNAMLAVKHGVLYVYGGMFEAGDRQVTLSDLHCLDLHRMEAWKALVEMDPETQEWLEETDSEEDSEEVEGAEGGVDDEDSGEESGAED
UniProt Q8N108, sequence (Q8N108 whole entry, looked up): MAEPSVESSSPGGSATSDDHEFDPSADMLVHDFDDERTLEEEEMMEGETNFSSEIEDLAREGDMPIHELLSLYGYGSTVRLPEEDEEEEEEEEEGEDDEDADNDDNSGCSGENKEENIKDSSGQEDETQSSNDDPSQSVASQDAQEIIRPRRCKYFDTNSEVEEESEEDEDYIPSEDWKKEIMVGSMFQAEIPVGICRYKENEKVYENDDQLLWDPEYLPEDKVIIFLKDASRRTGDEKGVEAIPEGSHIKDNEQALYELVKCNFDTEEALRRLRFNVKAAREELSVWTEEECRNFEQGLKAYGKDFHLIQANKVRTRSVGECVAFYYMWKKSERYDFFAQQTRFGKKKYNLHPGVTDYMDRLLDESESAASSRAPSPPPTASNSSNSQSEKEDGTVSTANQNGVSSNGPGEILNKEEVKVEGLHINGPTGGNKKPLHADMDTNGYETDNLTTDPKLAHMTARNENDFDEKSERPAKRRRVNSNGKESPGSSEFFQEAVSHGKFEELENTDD
UniProt P48449, sequence (P48449 whole entry, looked up): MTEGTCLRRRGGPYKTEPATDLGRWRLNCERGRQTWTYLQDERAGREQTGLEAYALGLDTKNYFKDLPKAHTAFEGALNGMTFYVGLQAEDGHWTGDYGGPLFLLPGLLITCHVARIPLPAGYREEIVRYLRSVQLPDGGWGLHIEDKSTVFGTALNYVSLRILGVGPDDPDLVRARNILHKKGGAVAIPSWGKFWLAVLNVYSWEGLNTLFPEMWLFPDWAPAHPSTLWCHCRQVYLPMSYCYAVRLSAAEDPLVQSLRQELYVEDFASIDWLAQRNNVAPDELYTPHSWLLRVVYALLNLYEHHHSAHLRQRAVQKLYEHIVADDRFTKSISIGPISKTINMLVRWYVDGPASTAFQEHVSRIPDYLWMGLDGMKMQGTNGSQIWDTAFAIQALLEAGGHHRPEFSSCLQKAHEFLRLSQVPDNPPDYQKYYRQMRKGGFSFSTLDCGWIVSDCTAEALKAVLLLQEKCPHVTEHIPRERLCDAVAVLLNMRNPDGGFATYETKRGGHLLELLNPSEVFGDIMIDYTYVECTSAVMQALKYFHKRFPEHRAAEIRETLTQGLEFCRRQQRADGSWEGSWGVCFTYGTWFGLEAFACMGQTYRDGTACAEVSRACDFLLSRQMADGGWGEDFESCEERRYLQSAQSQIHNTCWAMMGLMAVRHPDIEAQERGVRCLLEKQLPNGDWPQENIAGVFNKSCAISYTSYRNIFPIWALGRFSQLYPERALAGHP

| Target | log2 fold change [1] | log2 fold change [2] | log2 fold change [3] | log2 fold change [4] | log2 fold change (Nexturastat A) | log2 fold change (vemurafenib) | log2 fold change [5] | log2 fold change [6] | log2 fold change (givinostat) | log2 fold change (barasertib) | log2 fold change [7] | log2 fold change (volasertib) | log2 fold change [8] | log2 fold change (epoxomicin) | log2 fold change [9] | log2 fold change [10] | log2 fold change [11] | log2 fold change (rosiglitazone) | log2 fold change [12] | log2 fold change [13] |
| --- | --- | --- | --- | --- | --- | --- | --- | --- | --- | --- | --- | --- | --- | --- | --- | --- | --- | --- | --- | --- |
| MCUR1 (UniProt Q96AQ8) | 0 | -0.067 | -0.01 | 0.012 | -0.06 | 0.018 | -0.041 | -0.079 | -0.033 | -0.008 | 0.022 | 0.137 | 0.006 | 0.009 | -0.027 | -0.041 | -0.038 | 0.025 | -0.042 | -0.115 |
| MIER1 isoform 12 (UniProt Q8N108) | 0.003 | 0.016 | 0.002 | 0.012 | 0.306 (active) | -0.006 | 0.008 | -0.013 | 0.31 (active) | 0.01 | -0.032 | -0.102 | 0.066 | 0.02 | -0.039 | -0.095 | -0.033 | -0.027 | -0.077 | -0.107 |
| LSS (UniProt P48449) | -0.032 | -0.122 | -0.071 | 0.054 | 0.012 | 0.03 | 0.073 | 0 | 0.766 (active) | 0.382 | 0.024 | 0.719 (active) | 0.074 | 0.129 | -0.056 | -0.024 | 0.055 | 0.077 | -0.025 | 0.384 |
| LMNA (UniProt P02545) | -0.023 | 0.095 | -0.026 | -0.002 | -0.022 | 0.088 | 0.014 | -0.027 | 0.014 | -0.004 | 0.008 | -0.15 | 0.01 | -0.014 | -0.022 | 0.057 | 0.009 | -0.025 | -0.006 | 0 |
| MAGEA9 (UniProt P43362) | -0.033 | 0.05 | -0.005 | -0.087 | 0.005 | -0.031 | 0.072 | 0.054 | 0.066 | 0.036 | -0.11 | -0.39 (active) | -0.057 | -0.044 | -0.05 | -0.088 | 0.044 | 0.038 | -0.084 | -0.116 |
| KLHDC4 (UniProt Q8TBB5) | -0.027 | -0.003 | -0.007 | -0.092 | 0.18 | 0.096 | 0.076 | -0.223 | -0.011 | 0.028 | 0.091 | -0.342 | 0.012 | -0.026 | 0.036 | -0.064 | 0.065 | -0.012 | 0.075 | 0.158 |
| LYPLA2 (UniProt O95372) | 0.043 | -0.131 | 0.082 | -0.056 | -0.071 | 0.132 | 0.038 | -0.001 | -0.055 | -0.099 | 0.049 | -0.033 | 0.018 | 0.521 (active) | 0.025 | -0.05 | 0.108 | -0.021 | -0.053 | 0.098 |
| LRPPRC (UniProt P42704) | 0.264 | -0.054 | 0.222 | 0.336 | 0.282 | 0.227 | 0.264 | -0.005 | 0.417 | 0.369 | -0.413 | -0.801 | 0.161 | 0.277 | -0.243 | 0.01 | 0.334 | 0.214 | 0.177 | -0.323 |
